Screens: PubChem BioAssay, National Center for Advancing Translational Sciences (NCATS)
HP1b binding inh = blocks HP1-beta chromodomain binding to methylated histone tails. AlphaScreen HP1-beta / biotin-H3K9me3 peptide binding. Potency, µM (doses to about 114 µM), without a hit: top-dose activity change, negative = inhibition, actives largely listed as inhibitors. 390,000 tested, 0.56% active. AID 540317; note: potency is the fitted concentration of half-maximal effect; nearly all actives have a fitted effect of over 70% in size
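HP1-beta protein (50 nM final) preincubated 30 min at room temperature with biotinylated H3(1-18)K9me3 peptide (50 nM) in PBS pH 7.4, 0.01% Tween-20, then compound added for 30 min. AlphaScreen streptavidin donor/nickel chelate acceptor beads (10 ug/mL final), 30 min dark, luminescence read.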
CtBP-E1A blk = CtBP/E1A binding inhibition | AlphaScreen GST-E1A/His-CtBP binding, 1536-well; stronger effect = lower value | activity change, % (no concentration beside the values) | 340,000 tested, 0.49% active; in the data active = activity change below about -65%; inconclusive = mostly about -30% to -63%; note: % is set by controls: 0 for no effect and ±100 for the full control effect
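In 5 uL wells, 23 nL compound meets equimolar GST-E1A and His-CtBP (5X stock 125 nM each) for 2 h, 37 °C. Beads (5X, 50 ug/mL) then 1 h, 37 °C, dark.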
Six1-Eya2 blk = blocks human Six1 binding to Eya2; 360,000 tested, 0.56% active; activity change, % (no concentration beside the values); AlphaScreen GST-Six1/His-Eya2 binding, biochemical; stronger effect = lower value; in the data active = activity change below about -65%; inconclusive = mostly about -30% to -63%; note: % is set by controls: 0 for no effect and ±100 for the full control effect
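AlphaScreen with GST-Six1 and His-Eya2 (5X mix: 250 nM and 500 nM), glutathione donor and nickel acceptor beads; buffer 50 mM Tris pH 8.0, 300 mM NaCl, 1 mM TCEP; 1 h at 37 C in the dark.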
BAZ2B block = inhibitors of human BAZ2B bromodomain | Q9UIF8 | AlphaScreen BAZ2B-H3K14Ac peptide displacement | Potency, µM (doses to about 114 µM), inactives show at the top dose activity change, negative = inhibition, usual class: inhibitors | 360,000 tested, 4.4% active | AID 504333; note: potency is the fitted concentration of half-maximal effect; % is set by controls: 0 for no effect and ±100 for the full control effect; nearly all actives have a fitted effect of over 60% in size
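Protein-peptide AlphaScreen: BAZ2B 50 nM, b-H3K14Ac 50 nM, 1x PBS pH 7.4 + 0.01% Tween-20. Preincubation 30 min RT; cpd 30 min RT (top 110 uM); beads 20 min RT, light-protected.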
JMJD2A Tudor = JMJD2A Tudor domain (human) inhibition; O75164; AlphaScreen JMJD2A-Tudor / H3K4me3 peptide binding; Potency, µM (highest dose often 114 µM), inactives show top-dose activity change, negative = inhibition, most hits filed as inhibitors; 390,000 tested, 4.4% active; AID 504339; note: potency is the fitted concentration of half-maximal effect; % is set by controls: 0 for no effect and ±100 for the full control effect; nearly all actives have a fitted effect of over 50% in size
G9a block = inhibitors of human histone lysine methyltransferase G9a. G9a H3K9 monomethylation, AlphaScreen, 2 h. Potency, µM (top dose mostly 102 µM), without a hit: top-dose activity, negative = inhibition, actives largely listed as inhibitors. 350,000 tested, 8.8% active. Q96KQ7; note: potency is the fitted concentration of half-maximal effect; % is set by controls: 0 for no effect and ±100 for the full control effect; nearly all actives have a fitted effect of over 75% in size
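G9a (20 nM) preincubated 15 min RT with compounds, then 500 nM biotinylated H3K9 peptide and 20 uM SAM added; 2 h RT reaction. Monomethyl-H3K9 product detected by AlphaScreen with anti-H3K9me1 antibody, streptavidin donor and anti-rabbit IgG acceptor beads.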
Active calls of the source: *; ? = inconclusive; . = not tested or not shown; [ ] = dose if it differs, or a comment. The list is not random: actives were taken first. Their share in the collection is about 10%. Unless noted, calls come from the whole dose curve; as a rule, active = well fitted inhibition curve with a large enough effect; inconclusive = small, poorly fitted or top-dose-only effect; inactive = no such curve, though single readings can be large or run the other way.

SMILES	HP1b binding inh	CtBP-E1A blk	Six1-Eya2 blk	BAZ2B block	JMJD2A Tudor	G9a block
CCOC(=O)C1CCN(C(=O)c2c(C)oc3c2C(=O)c2ccccc2C3=O)CC1	24%	-3	2	-15%	-14%	50µM*
O=C(O)[C@H]1CCCN1	.	.	.	.	.	40%[59 µM]
CCNc1ncc2nc(-c3cc(F)cc(F)c3)c(=O)n(CCOC)c2n1	.	.	.	.	.	2%[0.501 µM]
CCOc1ccc(NC(=O)CSc2nnc3c(n2)[nH]c2ccc(S(=O)(=O)N4CCCCC4)cc23)cc1	26%	.	.	.	-33%	.
Nc1nc(N)c2sc3nc4c(cc3c2n1)CCC4	18%	-84*	-76*	-1%	-19%	10%[59 µM]
Cc1ccc(CNC(=O)CCc2c(C)nc3nc(C)nn3c2C)cc1	36%	.	.	6%	-12%	8%[59 µM]
COc1ccc(Cc2nc(-c3cccs3)no2)cc1	173%	38	26	67%	119%	113%
COc1ccc(-c2cc(-c3nc4ccccn4c3NCc3ccccc3)ccc2OC)cc1	?	?	-29	.	32µM*	.
CN1/C(=C\C(=O)c2ccccc2Cl)c2ccccc2CC1(C)C	36%	-10	3	?	-2%[57.1 µM]	?
CC(C)=C1C(=O)NN(c2ccc(C)c(Cl)c2)C1=O	-6%	-12	4	?	-28%	8.9µM*
CCOC(=O)c1c(NC(=O)C2CC2)sc2c1CC(C)(C)OC2	40%	4	6	-23%	10%	35µM*
CCOc1ccc(NC(C)c2cc(Cl)ccc2O)cc1 (centres undefined)	?	-20	-29	35µM*	?	40µM*
Cc1cc(C)c(S(=O)(=O)N2CCOC2CNC(=O)C(=O)NCCCn2ccnc2)c(C)c1 (centres undefined)	35%	?	-70*	13µM*	50µM*	.
O=S(=O)(c1cccc2cnccc12)N1CCCNCC1	5%	4	-1	4%	89µM*	?
CCOC(=O)C1CCCCN1Cc1cccc(Oc2ccccc2)c1 (centres undefined)	107%	21	32	63%	65%	53%
CCn1c2ccccc2c2cc(/C=N/n3c(-c4cc(C)[nH]n4)n[nH]c3=S)ccc21	-7%	-22	-16	-34%	?	2.5µM*
CCCCOc1ccccc1NC(=O)C=C(C)C	35%	0	6	29%	35%	-6%[12.7 µM]
CCC(=O)N1CCc2cc(CNC(=O)Cc3ccc(OC)c(OC)c3)ccc21	23%	.	.	1%	-13%	9%[59 µM]
COc1ccccc1CN1[C@@H](CC(=O)O)c2cc(F)ccc2S1(=O)=O	42%	0	3	.	-13%	.
Cc1cc(C)c2c(CN3CCN(Cc4ccccc4)CC3)cc(=O)oc2c1C	16%	.	-6	?	?	50µM*
Cc1ccc(S(=O)(=O)Nc2cc(NC(=O)CN3CCOCC3)ccc2Cl)cc1	17%	-7	4	79µM*	-19%	?
CC1(C)Cc2c(c(-c3ccco3)nc3sc4c(NCCCO)ncnc4c23)CO1	-17%	.	-11	-14%	-32%	.
CN1C(=O)c2cccc(N(C)C)c2C1=O	36%	-13	2	12%	4%	6%
Cc1cc(C(=O)CSc2nc3ccccc3c(=O)[nH]2)c(C)n1C	19%	-28	-26	-36%	-29%	?
Cc1ccc(C)c(S(=O)(=O)N2CCCOC2CNC(=O)C(=O)NCCCn2ccnc2)c1 (centres undefined)	?	3	-9	45µM*	-33%	2%[59 µM]
SMILES	HP1b binding inh	CtBP-E1A blk	Six1-Eya2 blk	BAZ2B block	JMJD2A Tudor	G9a block
CN1CCN(Cc2ccc(Sc3ccc(Cl)cc3)c([N+](=O)[O-])c2)CC1	-29%	?	-16	32µM*	?	-44%
COc1ccc(C(=O)NC(=O)COC(=O)c2ccc3ncsc3c2)cc1	.	.	.	56µM*	.	-22%[59 µM]
O=C(NC1CC(=O)N(c2ccc(F)cc2)C1)c1ccc2c(c1)OCO2 (centres undefined)	7%	.	.	0%	-13%	5%[59 µM]
N#Cc1cc2c([nH]c1=S)CCCC2	-28%	2	2	32µM*	3.5µM*	1.4µM*
CCOC(=O)C1(CC)NC(c2ccc(OC)c(OC)c2)C2C(=O)N(c3cccc(C(C)=O)c3)C(=O)C21 (centres undefined)	38%	3	2	0%	-9%	-15%
COc1ccc(CNCCc2ccccc2)cc1OCC(N)=O	23%	2	-2	1%	-10%	.
CC(C)OCCCNCC(O)c1ccccc1 (centres undefined)	?	-7	8	79µM*	20µM*	?
O=C(c1ccc(Br)cc1)N(Cc1nc2ccccc2c(=O)[nH]1)C1CCCC1	17%	-27	-18	-34%	-18%	-17%
CCN(CC)c1ccc(CN(C(=O)c2cc(OC)c(OC)c(OC)c2)C2CCS(=O)(=O)C2)cc1 (centres undefined)	-5%	0	-3	?	?	35µM*
COc1ccc(-c2nc(SCCOc3cc(C)ccc3C(C)C)n3[nH]c(=O)cc3n2)cc1	22%	.	.	-3%	-29%	25%[59 µM]
COC(=O)C1=C(C(=O)OC)[C@]2([C@H]3CCCCN[C@@H](Cc4ccccc4)C(=O)N3Cc3ccccc3)C=C[C@H]1O2	1%	.	-18	.	-31%	.
COc1ccc(CNC(=O)CN2N=C(c3ccccc3)CCC2=O)c(OC)c1	33%	.	.	2%	2%	5%[59 µM]
CN(C)c1ccc(NC(=O)CC(NCc2ccccn2)C(=O)O)cc1 (centres undefined)	30%	7	-92*	5.6µM*	18µM*	13%[59 µM]
COc1cccc(-c2cc(C(=O)Nc3cc(Cl)ccc3O)on2)c1	-1%	.	.	?	?	13µM*
Cc1cc2c(n1-c1ccc(C(=O)NCCc3ccc(Cl)cc3)cc1)CCCC2	21%	.	.	-20%	-27%	-5%[59 µM]
O=C(NCc1ccco1)c1cnc2n(c1=O)CCS2	25%	11	-1	1%	-13%	50µM*
CCN(C(=O)Cn1c(C(=O)OC)cc2oc3ccccc3c21)c1cccc(C)c1	27%	.	.	-14%	-25%	?
Clc1ccc(N2CCN(Cc3cc4ccccn4n3)CC2)cc1	.	.	.	.	.	14%[59 µM]
CC(NC(N)=O)C(=O)Nc1ccc(Cl)c(S(=O)(=O)Nc2ccc(Cl)cc2)c1 (centres undefined)	28%	.	28	-6%	-14%	-9%
CCN(CC)CCN1C(=O)C(=O)/C(=C(/O)c2ccncc2)C1c1ccccc1F (centres undefined)	14%	3	3	2%	-19%	79µM*
